# Measurements reported in PubChem BioAssay (NCI).
# The panel holds about 83,000 compounds, 20% with a hit somewhere; the sample as a whole holds those more often.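 Each cell line was grown in a 96-well plate and treated with one concentration of compound for 48 hours. Values below 10 were considered active.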 Unmarked numbers belong to inactive results. Activity calls are given as the source filed them.
# Tests used:
# Assay in all cases: NCI-60 one-dose screen, 48 h (100 = growth as untreated, 0 = no growth, -100 = all killed)
# Settings in all cases: 10 µM unless noted
# [1] = test system: SK-MEL-2 melanoma
# [2] = test system: EKVX NSCLC
# [3] = test system: SN12C renal
# [4] = test system: UO-31 renal
# [5] = test system: TK-10 renal
# [6] = test system: ACHN renal
# [7] = test system: CAKI-1 renal
# [8] = test system: A498 renal
# [9] = test system: CCRF-CEM leukemia
# [10] = test system: MOLT-4 leukemia
# [11] = test system: SR leukemia
# [12] = test system: RPMI-8226 leukemia
# [13] = test system: OVCAR-8 ovarian
# [14] = test system: OVCAR-5 ovarian
# [15] = test system: OVCAR-4 ovarian
# [16] = test system: SK-OV-3 ovarian
# [17] = test system: IGROV1 ovarian
# [18] = test system: OVCAR-3 ovarian
# [19] = test system: HS 578T breast
# [20] = test system: NCI/ADR-RES ovarian
SMILES,growth [1],growth [2],growth [3] [%],growth [4],growth [5],growth [6],growth [7],growth [8],growth [9],growth [10],growth [11],growth [12],growth [13] [%],growth [14],growth [15] [%],growth [16],growth [17],growth [18],growth [19],growth [20]
c1ccc(-c2ccc(-c3ccccc3)[nH]2)cc1,98.7%,75.6%,95.5,87%,138%,100%,83.6%,63.7%,90.9%,80.3%,96.1%,79.7%,101,104%,75.8,107%,85.8%,106%,100%,96.4%
COC(=O)OC1C(O[C@H]2C[C@H]3[C@@H]4CC=C5C[C@@H](O)CC[C@]5(C)[C@H]4CC[C@]3(C)[C@H]2[C@H](C)C(=O)CCC(C)C)OCC(O)C1OC1OCC(O)C(O)C1OC(=O)c1ccc(OC)cc1 (stereo not given in full),-46.1% (active),14.3%,43.4,-40.4% (active),0.902% (active),31.6%,-16.6% (active),-74% (active),-25.9% (active),-36.5% (active),2.6% (active),-40.7% (active),26.8,31.2%,57.1,-44.5% (active),29.5%,58.1%,-16.5% (active),70.5%
CC[C@]1(O)C[C@H]2CN(CCc3c([nH]c4ccccc34)C(C(=O)OC)(c3cc4c(cc3OC)N(C)[C@H]3[C@@](O)(C(=O)OC)[C@H](OC(C)=O)[C@]5(CC)[C@@H]6C[C@@H]6CN6CC[C@]43[C@@H]65)C2)C1 (stereo not given in full),45.5%,35.2%,22.2,9.66% (active),52.7%,5.92% (active),-13.2% (active),16.6%,4.35% (active),3.74% (active),-20.5% (active),42.1%,19.4,6.6% (active),29.1,-11.9% (active),9.14% (active),5.03% (active),43.9%,-3.99% (active)
COc1ccc(C(=O)OC2C(OC3C(O)COC(O[C@H]4C[C@H]5[C@@H]6CC=C7C[C@@H](O)CC[C@]7(C)[C@H]6CC[C@]5(C)[C@H]4[C@H](C)C(=O)CCC(C)C)C3OC(C)=O)OCC(O)C2O)cc1 (stereo not given in full),-52% (active),7.53% (active),44.3,-35.7% (active),-20.1% (active),28.6%,-31.1% (active),-82.2% (active),-23.2% (active),-42.4% (active),-8.55% (active),-29.1% (active),19.3,21.6%,52.1,-44.1% (active),28.3%,53.4%,-29.3% (active),60.1%
c1ccc(-c2nnn(-c3ccccc3)n2)cc1,94.7%,93.2%,103,81.3%,147%,105%,92.9%,119%,95.2%,91.2%,89%,98.6%,107,105%,106,106%,104%,111%,112%,116%
CC(C)N(C(=S)SSC(=S)N(C(C)C)C(C)C)C(C)C,109%,110%,101,80.3%,100%,98.2%,85.8%,97.8%,87.5%,105%,105%,87.2%,111,107%,78.7,112%,92.2%,108%,106%,104%
CC(C)CCC(=O)[C@@H](C)[C@H]1[C@@H](OC2OCC(O)C(O)C2NS(C)(=O)=O)C[C@H]2[C@@H]3CC=C4C[C@@H](O)CC[C@]4(C)[C@H]3CC[C@]12C (stereo not given in full),-36.9% (active),27.7%,75.2,-16.1% (active),26.1%,42.1%,24.1%,-58.4% (active),-8.84% (active),-0.0897% (active),17%,-26.1% (active),35.4,64.5%,75.5,0.627% (active),61.2%,68.8%,-4.14% (active),82.7%
Cc1cccc(N=NC(=S)NNc2cccc(C)c2)c1,111%,98.3%,102,81.6%,136%,92.1%,94.5%,87.3%,86.6%,98.4%,107%,96.4%,108,111%,101,105%,92.4%,139%,116%,113%
COc1ccc(CNc2c3ccccc3nc3ccccc23)cc1F,45.1%,26.1%,25.9,13.5%,36.1%,10.9%,21.3%,-6.26% (active),29.6%,8.92% (active),4.85% (active),-5.78% (active),29.4,36.9%,26.1,48.1%,15.8%,52.2%,45.5%,20.8%
Oc1ccccc1-c1nnc(COc2ccc(Cl)cc2Cl)o1,37.9%,31.1%,52.6,30.2%,63.7%,43.5%,41.5%,89.9%,15.5%,19.5%,36%,39.4%,36.8,89.1%,49.3,60.7%,50.7%,20.2%,78.2%,30.6%
CC(C)(C)c1ccc(OC(=O)Nc2ccccc2)cc1,103%,111%,100,87%,98.7%,102%,104%,97.7%,87.1%,56.6%,76.3%,105%,105,106%,113,110%,107%,105%,103%,106%
